# From the supplement of paper PMC10503962
# Tested on: Trichuris muris adult worms
# Experiment: mean motility score (Paragon pixel variance) of adult worms (arbitrary units); higher = more motile worms, i.e. less anthelmintic effect; extreme values may be limits of the assay
# Settings: 100 µM; 24 h
# Procedure: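 Primary ex vivo screen of 409 approved drugs against adult Trichuris muris worms: one worm per well in RPMI-1640 with penicillin/streptomycin, 100 µM drug in 1% DMSO, 37 °C, 5% CO2 for 24 h. Motility was recorded with INVAPP (200-frame movies) and scored with the Paragon pixel-variance algorithm. Values are means of triplicate wells run on three occasions; levamisole was the positive control and DMSO the negative control.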
row,SMILES,mean motility score
1,C=C(CC)C(=O)c1ccc(OCC(=O)O)c(Cl)c1Cl [ethacrynic acid],215
2,CC(C)[C@H](N)C(=O)OCCOCn1cnc2c(=O)nc(N)[nH]c21.Cl [valacyclovir hydrochloride],4300
3,NCCS [cysteamine],2360
4,CCOC(=O)C1=C(COCCN)NC(C)=C(C(=O)OC)C1c1ccccc1Cl (stereo not given) [amlodipine],8.67
5,CCOC(=O)N1CCC(=C2c3ccc(Cl)cc3CCc3cccnc32)CC1.Cl [loratadine hydrochloride],0
6,CC(=O)Nc1c(I)c(NC(C)=O)c(I)c(C(=O)O)c1I [diatrizoic acid],1110
7,COc1ccc(/C=C/C(=O)Nc2ccccc2C(=O)O)cc1OC [tranilast],1720
8,COc1ccccc1OCCNCC(O)COc1cccc2[nH]c3ccccc3c12 (stereo not given) [carvedilol],35.7
9,NS(=O)(=O)c1cc(Cl)c(Cl)c(S(N)(=O)=O)c1 [dichlorphenamide],752
10,N[C@@H]1CONC1=O [cycloserine],3930
11,Cc1oncc1C(=O)Nc1ccc(C(F)(F)F)cc1 [leflunomide],2250
12,COC(=O)c1ccc2c(c1)NC(=O)/C2=C(\Nc1ccc(N(C)C(=O)CN2CCN(C)CC2)cc1)c1ccccc1 [nintedanib],3140
13,O=C(O)c1ccc2ccccc2c1O.OCc1cc(C(O)CNCCCCCCOCCCCc2ccccc2)ccc1O (stereo not given) [salmeterol xinafoate],0
14,NC(N)=O [urea],4760
15,Nc1ccc(S(=O)(=O)NC(=O)c2ccccc2)cc1 [sulfabenzamide],4050
16,COc1ccc(-c2ccc3cc(C(=O)O)ccc3c2)cc1C12CC3CC(CC(C3)C1)C2 [adapalene],3410
17,Cc1ccc(NC(=O)c2ccc(CN3CCN(C)CC3)cc2)cc1Nc1nccc(-c2cccnc2)n1 [imatinib],3600
18,C[C@@H]1CN(c2c(F)c(N)c3c(=O)c(C(=O)O)cn(C4CC4)c3c2F)C[C@H](C)N1 [sparfloxacin],3980
19,CCCN(CCc1cccs1)[C@H]1CCc2c(O)cccc2C1 [rotigotine],3100
20,CCCCCNC(=N)N/N=C/c1c[nH]c2ccc(OC)cc12.O=C(O)/C=C\C(=O)O [tegaserod maleate],0

row,SMILES,mean motility score
1,CCCCNc1ccc(C(=O)OCCN(C)C)cc1 [tetracaine],4810
2,Cc1ccc(C)c(OCCCC(C)(C)C(=O)O)c1 [gemfibrozil],3280
3,CC(C)NCC(O)COc1cccc2ccccc12.Cl (stereo not given) [propranolol hydrochloride],4260
4,CC(=O)O[C@H]1C(=O)[C@@]2(C)[C@H]([C@H](OC(=O)c3ccccc3)[C@]3(O)C[C@H](OC(=O)[C@H](O)[C@@H](NC(=O)c4ccccc4)c4ccccc4)C(C)=C1C3(C)C)[C@]1(OC(C)=O)CO[C@@H]1C[C@@H]2O [paclitaxel],1480
5,CNC1(C)[C@H]2CC[C@H](C2)C1(C)C.Cl (stereo not given in full) [mecamylamine hydrochloride],3150
6,COc1cc2nc(N3CCN(C(=O)C4CCCO4)CC3)nc(N)c2cc1OC.Cl (stereo not given) [terazosin hydrochloride],2970
7,CN(C)C(=N)N=C(N)N.Cl [metformin hydrochloride],4240
8,O=c1[nH]c(=O)n([C@H]2C[C@H](O)[C@@H](CO)O2)cc1F [floxuridine],2280
9,CC(c1cc2ccccc2s1)N(O)C(N)=O (stereo not given) [zileuton],3310
10,CN1CCC[C@H]1c1cccnc1 [nicotine],0
11,Cc1cn([C@H]2C=C[C@@H](CO)O2)c(=O)[nH]c1=O [stavudine],2180
12,CC[N+](C)(C)c1cccc(O)c1.[Cl-] [edrophonium chloride],2890
13,Nc1ccccc1NC(=O)c1ccc(CNC(=O)OCc2cccnc2)cc1 [entinostat],2720
14,CC(C)O [isopropyl alcohol],2760
15,CCOC(=O)C1=C(C)NC(C)=C(C(=O)OC)C1c1cccc([N+](=O)[O-])c1 (stereo not given) [nitrendipine],0
16,COC(=O)CCC(=O)CN.Cl [methyl aminolevulinate hydrochloride],2550
17,Cc1ccc(O)c(-n2nc3ccccc3n2)c1 [drometrizole],2400
18,C/C(=C\C(=O)OCCCCCCCCC(=O)O)C[C@@H]1OC[C@H](C[C@@H]2O[C@H]2[C@@H](C)[C@H](C)O)[C@@H](O)[C@H]1O [mupirocin],2520
19,CNCCC=C1c2ccccc2CCc2ccccc21 [nortriptyline],911
20,C[C@H]1O[C@@H](n2cc(F)c(=O)[nH]c2=O)[C@H](O)[C@@H]1O [doxifluridine],2010
